The source of these data is PubChem BioAssay (Tox21).

Records with an inconclusive call do not appear. Values without a mark were called inactive. Active and inactive are the calls of the source. Unless noted, calls follow the shape of the dose curve; as a rule, active = well fitted curve in the direction sought with a large enough effect in the repeat runs; inconclusive = weak or mixed curves; inactive = no such curve, though single readings can be large; an effect the other way counts as inactive or inconclusive.

The nature of test [1]: qHTS assay to identify aromatase inhibitors - cell viability counter screen (AID 743084).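 Also: cells stimulated with testosterone during compound exposure; nearly all actives have a fitted effect of over 55% in size.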 Also: potency is read from the fitted curve at half-maximal effect. In general terms: qHTS replaces the single test concentration by a dilution series.
Test [2] concerns the target Aryl hydrocarbon receptor (Homo sapiens) (UniProt P35869). In words: qHTS assay to identify small molecule that activate the aryl hydrocarbon receptor (AhR) signaling pathway (AID 743085).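 Also: HG2L7.5c1 human HepG2 liver cells with stably integrated DRE-driven firefly reporter; series mostly up to about 70 µM; nearly all actives have a fitted effect of over 15% in size.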 The essentials: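 HepG2 cells stably carrying a 20-DRE firefly luciferase reporter (HG2L7.5c1) treated with compound for 24 hr at 37C. Luciferase read by ONE-Glo luminescence, with CellTiter-Fluor viability read first.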

Test [3] is described as follows: qHTS assay to identify small molecule that activate the aryl hydrocarbon receptor (AhR) signaling pathway - cell viability counter screen (AID 743086). Also: nearly all actives have a fitted effect of over 45% in size. Also: potency is read from the fitted curve at half-maximal effect. In short, it runs like this: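 HepG2-AhR-luc (HG2L7.5c1) cells, 4000/well, were preincubated 5 h at 37C, exposed to compound in qHTS format for 24 hr at 37C, then given CellTiter-Fluor for 30 min; viability was read as fluorescence in the reporter wells.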

In test [4] the target is Peroxisome proliferator-activated receptor gamma (Homo sapiens) (UniProt P37231). Description: qHTS assay to identify small molecule agonists of the peroxisome proliferator-activated receptor gamma (PPARg) signaling pathway (AID 743094; active = well fitted activation curve with a large enough effect in the signal ratio in the repeat runs, not every such curve was filed as active; the % refers to the signal ratio). The essentials:
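Stably transfected HEK293H cells (GeneBLAzer PPARg UAS-bla) were incubated with test substances for 17 h at 37C after a 5 h pre-incubation; beta-lactamase activity was then detected by FRET substrate fluorescence.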

Test [5] has the same target. In words: qHTS assay to identify small molecule antagonists of the peroxisome proliferator-activated receptor gamma (PPARg) signaling pathway (AID 743191; calls by dose curve; also: series mostly up to about 63 µM; nearly all actives have a fitted effect of over 30% in size). The essentials:
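GeneBLAzer PPARg UAS-bla HEK293H cells carrying a UAS-driven beta-lactamase reporter were plated at 3000 cells/well, preincubated 5 h at 37C, then given compound for 17 h at 37C; LiveBLAzer B/G FRET substrate was read after 1 h at room temperature.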

The nature of test [6]: qHTS assay to identify small molecule antagonists of the peroxisome proliferator-activated receptor gamma (PPARg) signaling pathway - cell viability counter screen (AID 743194). Also: nearly all actives have a fitted effect of over 55% in size. The essentials:
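PPARg-UAS-bla HEK293H cells were plated, rested 5 h at 37 C, then treated with compounds plus rosiglitazone (50 nM final) for 17 h at 37 C; viability was then read by CellTiter-Glo luminescence after 30 min at room temperature.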

A short description of test [7]: qHTS assay for small molecule agonists of the antioxidant response element (ARE) signaling pathway (AID 743202; active = well fitted activation curve with a large enough effect in the signal ratio in the repeat runs, not every such curve was filed as active; the % refers to the signal ratio). The essentials: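 Read-out: LiveBLAzer B/G FRET substrate fluorescence after 2 h at room temperature, following 16 h compound treatment at 37 C of HepG2 cells carrying an ARE-driven beta-lactamase reporter.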
Test [8] is described as follows: qHTS assay for small molecule agonists of the antioxidant response element (ARE) signaling pathway - cell viability counter screen (AID 743203; calls by dose curve; also: nearly all actives have a fitted effect of over 55% in size). In short, it runs like this:
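Cells (ARE-bla HepG2, 2,000/well) receive DMSO-dissolved compounds after a 5 hrs rest. Plates incubate 16 hrs at 37C/5% CO2. CellTiter-Glo luminescence is then recorded after 30 min at room temperature.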

A short description of test [9]: qHTS assay for small molecule activators of the heat shock response signaling pathway - cell viability counter screen (AID 743209). Also: nearly all actives have a fitted effect of over 50% in size. In short, it runs like this: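 Quantitative HTS format, Tox21 10K library. HeLa cells carrying an HSE-driven beta-lactamase reporter were treated 5 h at 37 C, then assessed for viability by CellTiter-Glo luminescence.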
Test [10] in a line: qHTS assay for small molecule activators of the heat shock response signaling pathway (AID 743210; active = well fitted activation curve with a large enough effect in the signal ratio in the repeat runs, with a control signal flat, not every such curve was filed as active; the % refers to the signal ratio; also: series mostly up to about 63 µM). The essentials:
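HSE-bla HeLa cells (beta-lactamase reporter under heat shock response elements) were exposed to compounds for 5 h at 37 C, then loaded with LiveBLAzer B/G FRET substrate for 2.5 h at room temperature before fluorescence reading.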

In test [11] the target is Peroxisome proliferator-activated receptor delta (Homo sapiens) (UniProt Q03181). In words: qHTS assay to identify small molecule agonists of the peroxisome proliferator-activated receptor delta (PPARd) signaling pathway (AID 743212; calls by dose curve). In short, it runs like this:
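GeneBLAzer PPARd UAS-bla HEK293H cells (beta-lactamase reporter under UAS control), plated and rested 5 h at 37 C, then exposed to compounds in DMSO at 37 C; LiveBLAzer B/G FRET substrate added, 2 h room temperature, fluorescence read.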

A short description of test [12]: qHTS assay to identify small molecule antagonists of the peroxisome proliferator-activated receptor delta (PPARd) signaling pathway - cell viability counter screen (AID 743213). Also: nearly all actives have a fitted effect of over 50% in size. The essentials:
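In this counter screen, HEK293H cells carrying a UAS-beta-lactamase reporter are co-treated with test compounds and 300 nM L165041 (final) for 17 h at 37 C; cell viability is quantified by CellTiter-Glo luminescence.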

Test [13] addresses Peroxisome proliferator-activated receptor delta (Homo sapiens) (UniProt Q03181). In words: qHTS assay to identify small molecule antagonists of the peroxisome proliferator-activated receptor delta (PPARd) signaling pathway (AID 743215; active = well fitted inhibition curve with a large enough effect in the signal ratio in the repeat runs, not every such curve was filed as active; the % refers to the signal ratio;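 also: cells stimulated with agonist L165041 at 300 nM final during compound exposure; series mostly up to about 62 µM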). In short, it runs like this: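 Antagonist-mode beta-lactamase reporter screen: HEK293H cells with UAS-bla under PPARd control, stimulated by 300 nM L165041 (final) alongside test compound for 17 h at 37 C, then FRET fluorescence after 2 h substrate incubation.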

A short description of test [14]: qHTS assay to identify small molecule agonists of the farnesoid-X-receptor (FXR) signaling pathway - cell viability counter screen (AID 743218). Also: nearly all actives have a fitted effect of over 45% in size. In short, it runs like this: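 In GeneBLAzer FXR-UAS-bla HEK 293T cells, compounds act for 16 h at 37 C. Cell viability is then scored in the reporter wells by CellTiter-Glo, 30 min at RT, luminescence.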
Test [15] deals with Bile acid receptor (Homo sapiens) (UniProt Q96RI1). In words: qHTS assay to identify small molecule agonists of the farnesoid-X-receptor (FXR) signaling pathway (AID 743220; active = well fitted activation curve with a large enough effect in the signal ratio in the repeat runs, not every such curve was filed as active; the % refers to the signal ratio). The essentials: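 Beta-lactamase reporter under UAS control in GeneBLAzer FXR HEK 293T cells (5000/well) measured with LiveBLAzer FRET substrate after 2 h at room temperature. Compound exposure lasted 16 h at 37C.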

Test [16] is described as follows: qHTS assay to identify small molecule antagonists of the farnesoid-X-receptor (FXR) signaling pathway - cell viability counter screen (AID 743221; active = well fitted cell-killing curve with a large enough effect in the repeat runs, not every such curve was filed as active; also: nearly all actives have a fitted effect of over 50% in size). The essentials: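 GeneBLAzer FXR-UAS-bla HEK 293T cells, compound plus chenodeoxycholic acid (50 uM final), 16 h at 37 C. CellTiter-Glo added to the same wells after the beta-lactamase read; luminescence read after 30 min at room temperature as viability.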

Test [17] in a line: qHTS assay to identify small molecule agonists of the peroxisome proliferator-activated receptor delta (PPARd) signaling pathway - cell viability counter screen (AID 743211). Also: nearly all actives have a fitted effect of over 55% in size. The essentials:
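PPARd-bla HEK293H cells (3000/well) were pre-incubated 5 h at 37 C, then exposed to compound for 17 h at 37 C. After 2 h with LiveBLAzer substrate, CellTiter-Glo was added to the same wells; luminescence read after 30 min at room temperature.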

Test [18] concerns the target Vitamin D3 receptor (Homo sapiens) (UniProt P11473). Description: qHTS assay to identify small molecule agonists of the vitamin D receptor (VDR) signaling pathway (AID 743222; calls by dose curve). The essentials: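 Agonist activity measured in VDR-bla reporter cells. Exposure 16 h, 37C, 5% CO2; detection by B/G FRET substrate, 2 h RT.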
For test [19] the target is unchanged. Description: qHTS assay to identify small molecule antagonists of the vitamin D receptor (VDR) signaling pathway (AID 743223; active = well fitted inhibition curve with a large enough effect in the signal ratio in the repeat runs, not every such curve was filed as active; the % refers to the signal ratio). The essentials:
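VDR-bla cells were treated with compound plus 3 nM final 1alpha,25-dihydroxyvitamin D3 for 16 h at 37C. Beta-lactamase reporter read by B/G FRET substrate fluorescence after 2 h at room temperature. qHTS format.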

Test [20] concerns the target Bile acid receptor (Homo sapiens) (UniProt Q96RI1). In words: qHTS assay to identify small molecule antagonists of the farnesoid-X-receptor (FXR) signaling pathway (AID 743217; active = well fitted inhibition curve with a large enough effect in the signal ratio in the repeat runs, not every such curve was filed as active; the % refers to the signal ratio). The essentials:
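Beta-lactamase reporter under UAS control in HEK 293T cells; compound exposure 16 h at 37 °C in the presence of chenodeoxycholic acid (50 uM final); signal from B/G FRET substrate after 2 h at room temperature.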

Sequence of Peroxisome proliferator-activated receptor gamma (Homo sapiens) (P37231 whole entry, looked up): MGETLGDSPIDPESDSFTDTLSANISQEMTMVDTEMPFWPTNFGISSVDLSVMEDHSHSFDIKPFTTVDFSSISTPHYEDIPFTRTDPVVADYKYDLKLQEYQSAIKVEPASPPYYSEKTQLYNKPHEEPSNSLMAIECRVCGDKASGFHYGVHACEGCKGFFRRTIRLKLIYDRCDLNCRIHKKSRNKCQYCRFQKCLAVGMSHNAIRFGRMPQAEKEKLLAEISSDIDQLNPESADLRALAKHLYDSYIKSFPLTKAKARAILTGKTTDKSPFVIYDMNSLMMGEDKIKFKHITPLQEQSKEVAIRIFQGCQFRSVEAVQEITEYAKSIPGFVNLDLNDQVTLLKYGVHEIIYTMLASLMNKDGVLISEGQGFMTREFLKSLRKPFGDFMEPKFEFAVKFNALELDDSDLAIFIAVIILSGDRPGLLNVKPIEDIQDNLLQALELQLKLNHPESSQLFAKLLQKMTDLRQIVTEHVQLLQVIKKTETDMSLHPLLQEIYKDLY
Sequence of Vitamin D3 receptor (Homo sapiens) (P11473 whole entry, looked up): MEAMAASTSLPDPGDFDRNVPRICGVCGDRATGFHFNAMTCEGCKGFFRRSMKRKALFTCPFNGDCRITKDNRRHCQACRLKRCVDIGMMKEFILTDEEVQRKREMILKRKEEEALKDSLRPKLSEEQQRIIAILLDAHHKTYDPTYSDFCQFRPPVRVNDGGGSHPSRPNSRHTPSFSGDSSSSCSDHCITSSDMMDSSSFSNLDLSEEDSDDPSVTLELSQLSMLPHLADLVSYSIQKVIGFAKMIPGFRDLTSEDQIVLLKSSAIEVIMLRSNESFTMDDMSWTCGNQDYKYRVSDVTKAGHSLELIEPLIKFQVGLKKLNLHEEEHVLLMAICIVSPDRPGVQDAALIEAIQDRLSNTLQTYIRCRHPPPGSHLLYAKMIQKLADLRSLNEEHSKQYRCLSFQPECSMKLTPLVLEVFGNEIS
Sequence of Bile acid receptor (Homo sapiens) (Q96RI1 whole entry, looked up): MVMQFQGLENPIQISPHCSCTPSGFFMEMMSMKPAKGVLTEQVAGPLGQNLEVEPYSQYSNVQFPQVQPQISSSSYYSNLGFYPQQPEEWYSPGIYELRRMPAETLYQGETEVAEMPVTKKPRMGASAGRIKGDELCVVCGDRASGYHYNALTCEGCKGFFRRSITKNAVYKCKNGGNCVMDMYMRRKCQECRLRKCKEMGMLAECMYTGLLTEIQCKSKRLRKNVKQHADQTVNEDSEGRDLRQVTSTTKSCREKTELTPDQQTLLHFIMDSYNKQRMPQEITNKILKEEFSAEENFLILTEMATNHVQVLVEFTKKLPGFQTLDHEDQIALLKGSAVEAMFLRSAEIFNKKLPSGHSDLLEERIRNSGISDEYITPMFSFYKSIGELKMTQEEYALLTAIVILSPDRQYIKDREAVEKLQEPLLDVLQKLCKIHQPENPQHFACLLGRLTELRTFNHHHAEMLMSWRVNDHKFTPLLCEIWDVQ
Sequence of Aryl hydrocarbon receptor (Homo sapiens) (P35869 whole entry, looked up): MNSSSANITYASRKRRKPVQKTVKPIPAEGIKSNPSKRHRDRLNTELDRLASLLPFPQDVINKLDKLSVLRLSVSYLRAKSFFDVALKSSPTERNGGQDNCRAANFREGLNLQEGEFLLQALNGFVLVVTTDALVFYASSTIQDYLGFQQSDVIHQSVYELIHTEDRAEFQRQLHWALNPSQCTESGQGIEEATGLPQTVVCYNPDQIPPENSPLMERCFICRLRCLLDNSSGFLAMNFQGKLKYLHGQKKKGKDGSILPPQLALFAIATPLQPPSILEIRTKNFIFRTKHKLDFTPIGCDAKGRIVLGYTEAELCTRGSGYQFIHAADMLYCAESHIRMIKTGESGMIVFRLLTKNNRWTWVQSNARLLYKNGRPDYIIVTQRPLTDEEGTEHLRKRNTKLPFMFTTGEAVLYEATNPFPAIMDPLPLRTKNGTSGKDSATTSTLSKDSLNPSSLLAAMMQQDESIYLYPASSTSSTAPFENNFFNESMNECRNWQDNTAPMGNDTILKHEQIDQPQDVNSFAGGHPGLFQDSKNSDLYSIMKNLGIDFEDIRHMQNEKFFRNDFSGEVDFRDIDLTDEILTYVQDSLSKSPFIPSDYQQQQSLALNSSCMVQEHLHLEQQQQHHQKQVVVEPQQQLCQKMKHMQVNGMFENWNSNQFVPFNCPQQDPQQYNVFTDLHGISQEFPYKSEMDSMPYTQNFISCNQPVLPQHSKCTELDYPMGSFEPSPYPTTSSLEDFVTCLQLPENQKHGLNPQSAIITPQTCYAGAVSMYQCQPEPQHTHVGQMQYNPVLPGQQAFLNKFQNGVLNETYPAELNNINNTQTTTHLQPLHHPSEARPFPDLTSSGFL
Sequence of Peroxisome proliferator-activated receptor delta (Homo sapiens) (Q03181 whole entry, looked up): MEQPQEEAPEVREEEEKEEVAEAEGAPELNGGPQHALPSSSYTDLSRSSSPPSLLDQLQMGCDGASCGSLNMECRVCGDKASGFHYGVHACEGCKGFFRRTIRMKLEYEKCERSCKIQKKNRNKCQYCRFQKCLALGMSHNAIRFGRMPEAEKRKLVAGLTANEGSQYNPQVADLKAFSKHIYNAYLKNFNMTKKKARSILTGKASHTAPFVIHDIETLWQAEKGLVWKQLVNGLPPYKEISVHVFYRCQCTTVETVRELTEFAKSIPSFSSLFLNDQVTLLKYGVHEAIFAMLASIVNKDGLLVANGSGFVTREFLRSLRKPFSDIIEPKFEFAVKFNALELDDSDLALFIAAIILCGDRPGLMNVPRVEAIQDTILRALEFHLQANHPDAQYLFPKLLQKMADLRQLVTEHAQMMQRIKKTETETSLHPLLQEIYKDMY

`C[C@@H](O)[C@H](N)C(=O)O`: the Potency result in test [1], in test [2], in [3], in test [4], in [5] and in test [6] was “inactive” in each case. Also, the Potency result in [7], in test [8], in [9], in test [10], in test [11] and in test [12] was “inactive” in each case. Besides, the Potency entry in test [13], in test [14], in test [15] and in [16] was “inactive” in each case.
`O[C@@H]([C@H](O)[C@H](O)CBr)[C@H](O)CBr`: the Potency entry in test [1], in test [2], in [3], in [4], in [5] and in [6] was “inactive” each time. Further, the Potency result in test [7], in [8], in test [9], in test [10], in test [17] and in [11] was “inactive” each time. Moreover, the Potency entry in [13], in test [14], in [15], in [16] and in test [18] was “inactive” throughout.
In the case of `O=C(O)c1ccc2cc(C(=O)O)ccc2c1`, the Potency result in test [1], in test [2], in test [3], in test [4], in test [5] and in [6] was “inactive” each time. The Potency result in test [7], in test [8], in test [9], in test [10], in [14] and in test [16] was “inactive” each time. Further, the Potency result in [18] and in [19] was “inactive” throughout.
As to `COc1cc(S(=O)(=O)O)c(C)cc1N=Nc1c(O)ccc2cc(S(=O)(=O)O)ccc12`, the Potency in [1] is 8.63 µM (active); in [3], 9.69 µM (active). The Potency result in test [2], in [4], in test [5], in test [6], in test [7] and in [8] was “inactive” throughout. For the same compound, the Potency result in [9], in [10], in [17], in test [11], in [12] and in [13] was “inactive” in each case. Besides, the Potency result in test [20], in test [14], in test [15], in test [16], in test [18] and in test [19] was “inactive” throughout.
On to `CCO[Si](OCC)(OCC)OCC`, for which the Potency result in [1], in test [2], in test [3], in test [4], in test [5] and in [6] was “inactive” each time. Also, the Potency entry in [7], in [8], in test [9], in test [10], in [17] and in [12] was “inactive” in each case. The Potency entry in [14], in [16], in [18] and in test [19] was “inactive” throughout.
For `CC(C)(c1cc(Br)c(OCC(Br)CBr)c(Br)c1)c1cc(Br)c(OCC(Br)CBr)c(Br)c1` (centres undefined), the Potency result in [1], in test [2], in test [3], in [4], in test [5] and in test [6] was “inactive” in each case. The Potency result in test [7], in test [8], in [9], in test [10], in test [12] and in [13] was “inactive” throughout. The Potency result in [14], in test [16], in [18] and in test [19] was “inactive” each time.
With `CCCCCCOC(=O)C(C)CC` (centres undefined), the Potency entry in test [1], in test [2], in test [3], in test [4], in test [5] and in test [6] was “inactive” each time. Moreover, the Potency result in [8], in test [9], in [10], in test [17], in [11] and in test [13] was “inactive” each time. Moreover, the Potency result in [14], in test [15] and in test [16] was “inactive” in each case.
Turning to `CCN(CCN)c1cccc(C)c1`, the Potency entry in test [1], in test [2], in [3], in [4], in test [5] and in [6] was “inactive” each time. For the same compound, the Potency result in test [7], in [8], in [9], in test [17], in test [12] and in test [14] was “inactive” in each case. Besides, the Potency entry in [16], in [18] and in test [19] was “inactive” each time.
